Values joined by “and” are separate entries in the source; they are usually repeats but may differ in a detail not shown here. Equal entries are not always repeated. Inconclusive results are not listed. Where a structure was tested more than once in an assay, its records may differ in their call. Active and inactive are the calls of the source. Rule for the calls: active = hit-call score of the fitted dose curve at least 0.9, where 1 is the maximum; inconclusive = response in the unintended direction; inactive = score below 0.9.
System: not listed separately
Assay: ACEA_ER_AUC_viability: ACEA Biosciences xCELLigence Real-Time Cell Analysis on Estrogen Receptor Agonism for Viability (AID 2283782);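 note: continuous compound exposure with impedance area under curve over 80 h; hit means loss of impedance signal meaning reduced cell growth or viability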
Procedure, shortened: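 T-47D human breast cells in phenol red-free RPMI1640 with 10% charcoal-stripped FBS were dosed with an 8-point 1:4 dilution series from 100 uM top final concentration, in duplicate. Impedance-based growth was followed for 80 h; AUC analysed versus DMSO.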

SMILES	outcome	AC50
Cc1ccc(S(=O)(=O)O)cc1	inactive	–
CCCCCCCCCCCCOC(=O)c1cc(O)c(O)c(O)c1	–	2.97 µM (active)
Cc1cc(C(C)(C)C)c(O)c(C(C)(C)C)c1	–	79.4 µM (active)
O=C1NS(=O)(=O)c2ccccc21	inactive	–
CCC(C)c1ccccc1O (configuration not stated)	–	79.7 µM (active)
CCc1ccccc1O	inactive	–
CC(C)[C@@H]1CC[C@@H](C)C[C@H]1O	inactive	–
COc1cc([N+](=O)[O-])ccc1N	inactive	–
Cc1cc(C(=C2C=CC(=Nc3ccc(S(=O)(=O)O)cc3)C=C2)c2ccc(Nc3ccc(S(=O)(=O)O)cc3)cc2)cc(S(=O)(=O)O)c1N	inactive	–
CC(C)c1c(C(=O)Nc2ccccc2)c(-c2ccccc2)c(-c2ccc(F)cc2)n1CC[C@@H](O)C[C@@H](O)CC(=O)O	–	2.91 µM (active)
NS(=O)(=O)O	inactive	–
Cc1ccc(C)c(S(=O)(=O)O)c1	inactive	–
CCCCC(CC)C(=O)O (configuration not stated)	inactive	–
CCCCc1oc2ccccc2c1C(=O)c1cc(I)c(OCCN(CC)CC)c(I)c1	–	11.5 µM (active)
Cc1cc(Cc2cc(C)cc(C(C)(C)C)c2O)c(O)c(C(C)(C)C)c1	–	11.4 µM (active)
NCCN	inactive	–
CN(C)CCOC(c1ccccc1)c1ccccc1	–	50 µM (active)
CC(O)COc1ccccc1 (configuration not stated)	inactive	–
O=C(CCCN1CCC(O)(c2ccc(Cl)cc2)CC1)c1ccc(F)cc1	inactive	–
CCCCCCCCCCCC	–	50 µM (active) and 40.4 µM (active)
O=C1OC2(c3ccccc31)c1cc(I)c(O)c(I)c1Oc1c2cc(I)c(O)c1I	inactive	18.5 µM (active)
CCCCCCc1ccc(N)cc1	–	50 µM (active)
NC(=NCCCCCCN=C(N)/N=C(\N)Nc1ccc(Cl)cc1)/N=C(\N)Nc1ccc(Cl)cc1	–	8.38 µM (active) and 9.06 µM (active)

Target: AR (gene 367) (UniProt P10275)
Assay: ACEA_AR_agonist_80hr: ACEA Biosciences xCELLigence Real-Time Cell Analysis on Androgen Receptor Agonism for Proliferation (AID 2283783);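 note: hits increase impedance growth signal above DMSO baseline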
Procedure, shortened: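 22Rv1 human prostate cancer cells were seeded after preconditioning in assay medium and monitored overnight, then dosed in an eight-point 1:4 dilution series from 100 uM (≤0.5% DMSO). Impedance-based growth was read at 80 h, gain-of-signal versus DMSO.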

Chain of AR (gene 367) (P10275 whole entry, looked up): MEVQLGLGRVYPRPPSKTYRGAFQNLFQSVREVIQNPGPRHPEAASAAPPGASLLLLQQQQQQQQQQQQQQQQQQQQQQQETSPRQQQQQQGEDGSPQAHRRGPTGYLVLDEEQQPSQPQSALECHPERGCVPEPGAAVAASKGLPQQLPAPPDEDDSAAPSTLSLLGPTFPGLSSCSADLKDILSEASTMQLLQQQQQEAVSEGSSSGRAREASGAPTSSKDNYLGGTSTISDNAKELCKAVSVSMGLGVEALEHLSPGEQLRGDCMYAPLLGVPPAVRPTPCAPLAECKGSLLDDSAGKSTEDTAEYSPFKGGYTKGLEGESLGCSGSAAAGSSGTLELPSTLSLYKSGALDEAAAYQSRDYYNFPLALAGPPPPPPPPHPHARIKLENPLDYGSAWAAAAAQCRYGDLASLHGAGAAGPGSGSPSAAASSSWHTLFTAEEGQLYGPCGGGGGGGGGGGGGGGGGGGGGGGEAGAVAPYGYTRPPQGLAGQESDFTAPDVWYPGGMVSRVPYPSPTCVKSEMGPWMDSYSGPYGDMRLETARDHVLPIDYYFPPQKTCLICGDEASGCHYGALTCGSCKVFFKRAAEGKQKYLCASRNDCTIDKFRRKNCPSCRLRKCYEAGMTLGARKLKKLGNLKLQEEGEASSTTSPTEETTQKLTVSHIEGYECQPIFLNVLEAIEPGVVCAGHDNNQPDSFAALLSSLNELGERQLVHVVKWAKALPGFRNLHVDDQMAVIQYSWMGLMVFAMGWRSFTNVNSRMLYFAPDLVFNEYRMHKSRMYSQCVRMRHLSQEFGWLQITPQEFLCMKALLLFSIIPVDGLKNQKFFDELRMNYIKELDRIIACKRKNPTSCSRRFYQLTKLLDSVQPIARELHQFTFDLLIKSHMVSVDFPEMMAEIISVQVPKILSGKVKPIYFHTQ

SMILES	outcome
CN(Cc1cnc2nc(N)nc(N)c2n1)c1ccc(C(=O)N[C@@H](CCC(=O)O)C(=O)O)cc1	inactive
CN(C)CCOC(c1ccccc1)c1ccccc1	inactive
CCCCCCc1ccc(N)cc1	inactive
NC(=NCCCCCCN=C(N)/N=C(\N)Nc1ccc(Cl)cc1)/N=C(\N)Nc1ccc(Cl)cc1	inactive

System: not listed separately
Assay: STM_H9_NormalizedViability: Cytotoxicity Assessment at 120 hours in the Stemina devTOX quickPredict H9 human embryonic stem cell (hESC)-based Assay (AID 2283784)
Procedure, shortened: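 Undifferentiated H9 hESCs kept pluripotent were exposed to compound, with media and chemical replaced every 24h. CellTiter-Fluor protease-substrate fluorescence was background-corrected and normalized per plate to the 0.1% DMSO vehicle; signal loss indicates reduced viability.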

SMILES	AC50	outcome
CN(Cc1cnc2nc(N)nc(N)c2n1)c1ccc(C(=O)N[C@@H](CCC(=O)O)C(=O)O)cc1	0.0867 µM (active)	–
Cc1[nH]nc2c1N=C(c1ccccc1Cl)c1cc([N+](=O)[O-])ccc1N2	1.99 µM (active)	–
CCCCC(CC)C(=O)O (configuration not stated)	–	inactive
CCCCc1oc2ccccc2c1C(=O)c1cc(I)c(OCCN(CC)CC)c(I)c1	4.41 µM (active)	–
CN(C)CCOC(c1ccccc1)c1ccccc1	8.23 µM (active)	–
O=C(CCCN1CCC(O)(c2ccc(Cl)cc2)CC1)c1ccc(F)cc1	–	inactive
OCC(CO)(CBr)CBr	–	inactive

Target: AR (gene 367) (UniProt P10275)
Assay: ACEA_AR_antagonist_80hr: ACEA Biosciences xCELLigence Real-Time Cell Analysis on Androgen Receptor Antagonism for Proliferation (AID 2283787);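 note: hits lower the impedance growth signal relative to DMSO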
Procedure, shortened: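 Impedance readout (RT-CES), 80 h post-dose; loss-of-signal vs DMSO baseline. 22Rv1 cells in assay medium. Compounds: 8-pt 1:4 series, max 100 uM final, up to 0.5% DMSO; n = 2.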

SMILES	AC50	outcome
CN(Cc1cnc2nc(N)nc(N)c2n1)c1ccc(C(=O)N[C@@H](CCC(=O)O)C(=O)O)cc1	0.39 µM (active)	–
CC(C)[C@@H]1CC[C@@H](C)C[C@H]1O	0.48 µM (active)	–
COc1cc([N+](=O)[O-])ccc1N	2.99 µM (active)	–
Cc1cc(C(=C2C=CC(=Nc3ccc(S(=O)(=O)O)cc3)C=C2)c2ccc(Nc3ccc(S(=O)(=O)O)cc3)cc2)cc(S(=O)(=O)O)c1N	–	inactive
CC(O)COc1ccccc1 (configuration not stated)	–	inactive
CCCCCCc1ccc(N)cc1	–	inactive
NC(=NCCCCCCN=C(N)/N=C(\N)Nc1ccc(Cl)cc1)/N=C(\N)Nc1ccc(Cl)cc1	9.25 µM (active)	–
